According to PubChem BioAssay (Tox21):
Results filed as inconclusive are left out. Active and inactive are the calls of the source. Unless noted, calls follow the shape of the dose curve; as a rule, active = well fitted curve in the direction sought with a large enough effect in the repeat runs; inconclusive = weak or mixed curves; inactive = no such curve, though single readings can be large; an effect the other way counts as inactive or inconclusive.

Columns and labels:
[1] = qHTS assay to identify small molecule agonists of the peroxisome proliferator-activated receptor delta (PPARd) signaling pathway - cell viability counter screen (AID 743211); also: % is scaled to controls: 0 for no effect and ±100 for the full control effect; nearly all actives have a fitted effect of over 55% in size
How it was run: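 PPARd-bla HEK293H cells (3000/well) were pre-incubated 5 h at 37 C, then exposed to compound for 17 h at 37 C. After 2 h with LiveBLAzer substrate, CellTiter-Glo was added to the same wells; luminescence read after 30 min at room temperature.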

[2] = target: Peroxisome proliferator-activated receptor delta (Homo sapiens) (UniProt Q03181); test: qHTS assay to identify small molecule agonists of the peroxisome proliferator-activated receptor delta (PPARd) signaling pathway (AID 743212; calls by dose curve; also: % is scaled to controls: 0 for no effect and ±100 for the full control effect)
How it was run: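 Cells expressing a UAS-driven beta-lactamase reporter (PPARd-bla HEK293H) were given test compounds after a 5 h settle and kept at 37 C. Reporter activity was then measured as FRET fluorescence using LiveBLAzer B/G substrate.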

[3] = qHTS assay to identify small molecule antagonists of the peroxisome proliferator-activated receptor delta (PPARd) signaling pathway - cell viability counter screen (AID 743213); also: % is scaled to controls: 0 for no effect and ±100 for the full control effect; nearly all actives have a fitted effect of over 50% in size
How it was run: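 Viability counter-screen, qHTS format: PPARd-bla HEK293H, L165041 300 nM final, 17 h compound exposure at 37 C, CellTiter-Glo luminescence after 30 min RT.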

[4] = target: Peroxisome proliferator-activated receptor delta (Homo sapiens) (UniProt Q03181); test: qHTS assay to identify small molecule antagonists of the peroxisome proliferator-activated receptor delta (PPARd) signaling pathway (AID 743215; active = well fitted inhibition curve with a large enough effect in the signal ratio in the repeat runs, not every such curve was filed as active; the % refers to the signal ratio;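 also: cells stimulated with agonist L165041 at 300 nM final during compound exposure; series mostly up to about 62 µM; % is scaled to controls: 0 for no effect and ±100 for the full control effect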)
How it was run: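 HEK293H GeneBLAzer PPARd UAS-bla reporter cells; cpd + L165041 300 nM final, 17 h 37 C; LiveBLAzer B/G FRET substrate 2 h RT; fluorescence intensity read-out. Antagonist mode.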

[5] = qHTS assay to identify small molecule agonists of the farnesoid-X-receptor (FXR) signaling pathway - cell viability counter screen (AID 743218); also: % is scaled to controls: 0 for no effect and ±100 for the full control effect; nearly all actives have a fitted effect of over 45% in size
How it was run: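 Luminescence from CellTiter-Glo, read after 30 min at RT, reports viability of GeneBLAzer FXR-UAS-bla HEK 293T cells treated 16 h with compounds in the wells used for the beta-lactamase reporter.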

[6] = qHTS assay to identify small molecule antagonists of the farnesoid-X-receptor (FXR) signaling pathway - cell viability counter screen (AID 743221; active = well fitted cell-killing curve with a large enough effect in the repeat runs, not every such curve was filed as active; also: % is scaled to controls: 0 for no effect and ±100 for the full control effect; nearly all actives have a fitted effect of over 50% in size)
How it was run: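 GeneBLAzer FXR-UAS-bla HEK 293T cells, compound plus chenodeoxycholic acid (50 uM final), 16 h at 37 C. CellTiter-Glo added to the same wells after the beta-lactamase read; luminescence read after 30 min at room temperature as viability.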

[7] = target: Vitamin D3 receptor (Homo sapiens) (UniProt P11473); test: qHTS assay to identify small molecule agonists of the vitamin D receptor (VDR) signaling pathway (AID 743222; calls by dose curve; also: % is scaled to controls: 0 for no effect and ±100 for the full control effect)
How it was run: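 Beta-lactamase reporter readout (LiveBLAzer B/G FRET, 2 h RT) in VDR-bla cells after 16 h compound treatment at 37C, 5% CO2; cells pre-incubated 4 h before pin transfer of DMSO solutions.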

[8] = qHTS assay to identify small molecule antagonists of the vitamin D receptor (VDR) signaling pathway - cell viability counter screen (AID 743225); also: % is scaled to controls: 0 for no effect and ±100 for the full control effect; nearly all actives have a fitted effect of over 50% in size
How it was run: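 VDR-UAS-bla HEK 293T cells were plated and incubated 4 h at 37C, then dosed with compound plus 3 nM (final) 1-alpha,25-dihydroxyvitamin D3 for 16 h. After the 2 h beta-lactamase read, viability in the same wells was read as CellTiter-Glo luminescence after 30 min at room temperature.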

[9] = qHTS assay to identify small molecule agonists of the NFkB signaling pathway (AID 1159509; active = well fitted curve in the direction sought with a large enough effect in the signal ratio in the repeat runs, not every such curve was filed as active; the % refers to the signal ratio; also: series mostly up to about 61 µM; % is scaled to controls: 0 for no effect and ±100 for the full control effect)
How it was run: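 Pathway activation was measured in ME-180 cells stably expressing beta-lactamase under NF-kB response element control. Substrate cleavage was read as the 460/530 nm emission shift after 5 hr compound incubation.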

[10] = qHTS assay to identify small molecule agonists of the NFkB signaling pathway - cell viability counter screen (AID 1159515; calls by dose curve; also: series mostly up to about 61 µM; % is scaled to controls: 0 for no effect and ±100 for the full control effect; nearly all actives have a fitted effect of over 55% in size)
How it was run: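 ME-180 NFkB-bla cells, 2,000/well; overnight attach; compound 5 hr, 37 C/5% CO2; LiveBLAzer substrate 1.5 hr RT; then CellTiter-Glo in same wells, 30 min RT, luminescence read.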

[11] = qHTS assay to identify small molecule agonists of the endoplasmic reticulum stress response signaling pathway (AID 1159516; active = well fitted activation curve with a large enough effect in the signal ratio in the repeat runs, not every such curve was filed as active; the % refers to the signal ratio; also: % is scaled to controls: 0 for no effect and ±100 for the full control effect)
How it was run: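 HeLa ESRE-bla reporter line; cpd 5 h, 37 C/5% CO2; LiveBLAzer B/G FRET substrate 2 h RT; ex 405, em 460/530 nm.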

[12] = qHTS assay to identify small molecule antagonists of the retinoid-related orphan receptor gamma (ROR-gamma) signaling pathway - cell viability counter screen (AID 1159520); also: % is scaled to controls: 0 for no effect and ±100 for the full control effect; nearly all actives have a fitted effect of over 50% in size
How it was run: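 Tet-on ROR gamma CHO cells (1,000/well) were plated 4 hr, given compounds in DMSO for 2 hr at 37 C, then induced with 1 uM final doxycycline for 16 hr. Viability was read as ATP by CellTiter-Glo luminescence after 30 min.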

[13] = qHTS assay to identify small molecule agonists of the AP-1 signaling pathway - cell viability counter screen (AID 1159525; calls by dose curve; also: nearly all actives have a fitted effect of over 55% in size)
How it was run: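 Each titration point was normalised to DMSO and tetra n-octyl ammonium bromide controls. The read was Cell Titer Glo luminescence after 30 min at RT, following 5 h compound exposure of ME-180 AP-1-bla cells at 37 °C.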

[14] = qHTS assay to identify small molecule agonists of the AP-1 signaling pathway (AID 1159526; calls by dose curve; also: % is scaled to controls: 0 for no effect and ±100 for the full control effect)
[15] = target: Vitamin D3 receptor (Homo sapiens) (UniProt P11473); test: qHTS assay to identify small molecule antagonists of the vitamin D receptor (VDR) signaling pathway (AID 743223; active = well fitted inhibition curve with a large enough effect in the signal ratio in the repeat runs, not every such curve was filed as active; the % refers to the signal ratio; also: % is scaled to controls: 0 for no effect and ±100 for the full control effect)
How it was run: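 VDR-bla cells were treated with compound plus 3 nM final 1alpha,25-dihydroxyvitamin D3 for 16 h at 37C. Beta-lactamase reporter read by B/G FRET substrate fluorescence after 2 h at room temperature. qHTS format.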

[16] = qHTS assay to identify small molecule agonists of the vitamin D receptor (VDR) signaling pathway - cell viability counter screen (AID 743224)
How it was run: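 Cytotoxicity counter screen: VDR-bla cells, 16 h compound exposure at 37C, 5% CO2; CellTiter-Glo luminescence, 30 min RT, same wells as bla read.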

[17] = qHTS assay to identify small molecule agonists of the endoplasmic reticulum stress response signaling pathway - cell viability counter screen (AID 1159517; calls by dose curve)
How it was run: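 Cpd-treated ESRE-bla HeLa (5 hr, 37 C) → LiveBLAzer 2 hr RT → CellTiter-Glo 30 min RT → luminescence.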

[18] = target: Nuclear receptor ROR-gamma (Homo sapiens) (UniProt P51449); test: qHTS assay to identify small molecule antagonists of the retinoid-related orphan receptor gamma (ROR-gamma) signaling pathway (AID 1159521)
How it was run: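 Tet-on ROR-gamma CHO cells with ROR response element-luciferase reporter; compounds added 2 hr before 1 uM doxycycline induction, then 16 hr at 37 C. Antagonism scored as decreased ONE-Glo luminescence.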

[19] = target: Bile acid receptor (Homo sapiens) (UniProt Q96RI1); test: qHTS assay to identify small molecule antagonists of the farnesoid-X-receptor (FXR) signaling pathway (AID 743217; active = well fitted inhibition curve with a large enough effect in the signal ratio in the repeat runs, not every such curve was filed as active; the % refers to the signal ratio; also: % is scaled to controls: 0 for no effect and ±100 for the full control effect)
How it was run: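 Read-out: beta-lactamase FRET fluorescence (LiveBLAzer B/G substrate, 2 h, room temperature) in GeneBLAzer FXR-UAS-bla HEK 293T cells. Compounds were co-dosed with 50 uM chenodeoxycholic acid (final) and incubated 16 h at 37 °C.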

[20] = target: Bile acid receptor (Homo sapiens) (UniProt Q96RI1); test: qHTS assay to identify small molecule agonists of the farnesoid-X-receptor (FXR) signaling pathway (AID 743220; active = well fitted activation curve with a large enough effect in the signal ratio in the repeat runs, not every such curve was filed as active; the % refers to the signal ratio; also: % is scaled to controls: 0 for no effect and ±100 for the full control effect)
How it was run: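 FXR-UAS-bla HEK 293T cells carrying a UAS-driven beta-lactamase reporter were plated for 5 h at 37C/5% CO2, then exposed to DMSO-dissolved Tox21 10K compounds for 16 h at 37C. A LiveBLAzer B/G FRET substrate was loaded for 2 h at room temperature before fluorescence reading.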

Peroxisome proliferator-activated receptor delta (Homo sapiens), sequence (Q03181 whole entry, looked up): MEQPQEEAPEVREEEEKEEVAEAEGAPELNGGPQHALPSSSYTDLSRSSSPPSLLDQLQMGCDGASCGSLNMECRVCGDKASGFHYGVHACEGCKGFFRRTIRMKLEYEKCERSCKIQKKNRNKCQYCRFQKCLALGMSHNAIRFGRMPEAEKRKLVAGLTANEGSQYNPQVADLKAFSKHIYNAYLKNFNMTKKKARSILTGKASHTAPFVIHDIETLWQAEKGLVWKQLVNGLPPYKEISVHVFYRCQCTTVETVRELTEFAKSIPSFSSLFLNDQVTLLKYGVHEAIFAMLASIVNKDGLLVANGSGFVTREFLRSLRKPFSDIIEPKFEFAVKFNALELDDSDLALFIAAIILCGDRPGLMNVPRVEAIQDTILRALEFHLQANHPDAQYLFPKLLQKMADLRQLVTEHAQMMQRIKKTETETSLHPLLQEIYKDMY
Vitamin D3 receptor (Homo sapiens), sequence (P11473 whole entry, looked up): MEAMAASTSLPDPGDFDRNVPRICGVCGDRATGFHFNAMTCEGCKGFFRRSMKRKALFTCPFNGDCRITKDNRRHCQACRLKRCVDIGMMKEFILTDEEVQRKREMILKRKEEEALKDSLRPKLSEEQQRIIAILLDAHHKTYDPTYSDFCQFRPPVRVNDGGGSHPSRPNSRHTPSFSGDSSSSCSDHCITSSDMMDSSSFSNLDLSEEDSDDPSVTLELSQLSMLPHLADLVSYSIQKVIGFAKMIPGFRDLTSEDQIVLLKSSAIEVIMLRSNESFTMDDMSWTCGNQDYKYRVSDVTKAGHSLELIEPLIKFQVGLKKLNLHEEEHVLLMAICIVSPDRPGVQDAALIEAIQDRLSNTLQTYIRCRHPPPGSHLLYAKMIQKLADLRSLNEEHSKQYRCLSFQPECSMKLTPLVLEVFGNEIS
Bile acid receptor (Homo sapiens), sequence (Q96RI1 whole entry, looked up): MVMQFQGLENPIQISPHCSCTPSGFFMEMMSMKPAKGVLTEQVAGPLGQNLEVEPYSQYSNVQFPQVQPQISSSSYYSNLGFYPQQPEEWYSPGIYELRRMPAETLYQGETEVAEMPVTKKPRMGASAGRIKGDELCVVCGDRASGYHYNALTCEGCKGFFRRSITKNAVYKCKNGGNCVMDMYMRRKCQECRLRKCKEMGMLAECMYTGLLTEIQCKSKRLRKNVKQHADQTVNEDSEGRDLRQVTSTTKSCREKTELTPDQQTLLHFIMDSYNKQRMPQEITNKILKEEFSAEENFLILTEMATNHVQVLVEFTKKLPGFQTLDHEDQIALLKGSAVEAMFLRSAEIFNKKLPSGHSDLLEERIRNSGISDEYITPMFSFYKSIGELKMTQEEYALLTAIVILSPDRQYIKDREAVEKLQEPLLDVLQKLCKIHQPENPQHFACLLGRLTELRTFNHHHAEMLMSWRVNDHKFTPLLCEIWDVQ

Nc1ncnc(Nc2ccccc2)n1
inactive: outcome [1] | outcome [2] | outcome [3] | outcome [4] | Potency [5] | outcome [6] | outcome [7] | outcome [8] | outcome [9] | outcome [10] | outcome [11] | outcome [12] | outcome [13] | outcome [14]

Cc1cc2cc3c(C)cc(=O)oc3c(C)c2o1
inactive: outcome [1] | outcome [2] | outcome [3] | outcome [4] | outcome [6] | outcome [15] | Potency [16] | outcome [8] | outcome [9] | outcome [10] | outcome [11] | Potency [17] | outcome [12] | outcome [13] | outcome [14]

C=CC(OCC)OCC
inactive: outcome [1] | outcome [2] | outcome [3] | outcome [4] | Potency [5] | outcome [7] | outcome [15] | Potency [16] | outcome [8] | outcome [9] | outcome [10] | outcome [11] | Potency [17] | outcome [12] | outcome [13] | outcome [14]

COC(=O)[C@@H]1[C@H]2C[C@H]3c4[nH]c5ccccc5c4CCN3C[C@@H]2CC[C@@H]1O
inactive: outcome [1] | outcome [2] | outcome [3] | Potency [5] | outcome [6] | Potency [16] | outcome [8] | outcome [9] | outcome [10] | outcome [11] | outcome [12] | outcome [18] | outcome [13] | outcome [14]

CN(C)C(=O)CNC(=O)Cc1ccccc1
inactive: outcome [1] | outcome [6] | outcome [8] | outcome [9] | outcome [10] | outcome [11] | outcome [12] | outcome [18] | outcome [13] | outcome [14]

Cc1cccc(OCC(O)CNC(C)(C)C)c1C (centres undefined)
inactive: outcome [1] | outcome [3] | Potency [5] | outcome [6] | outcome [7] | outcome [15] | outcome [8] | outcome [9] | outcome [10] | outcome [11] | outcome [12] | outcome [18] | outcome [13] | outcome [14]

CCC(CC)CO
inactive: outcome [1] | outcome [2] | outcome [3] | outcome [4] | outcome [6] | outcome [15] | Potency [16] | outcome [8] | outcome [9] | outcome [10] | outcome [11] | Potency [17] | outcome [12] | outcome [13] | outcome [14]

C=Cc1ccccn1
inactive: outcome [1] | outcome [2] | outcome [3] | outcome [4] | Potency [5] | outcome [6] | outcome [7] | outcome [15] | outcome [8] | outcome [9] | outcome [10] | outcome [11] | Potency [17] | outcome [12] | outcome [13] | outcome [14]

CC(C)N(c1ccccc1)C(C)C
inactive: outcome [1] | outcome [2] | outcome [3] | outcome [4] | Potency [5] | outcome [6] | outcome [7] | Potency [16] | outcome [8] | outcome [9] | outcome [10] | outcome [11] | outcome [12] | outcome [18] | outcome [13] | outcome [14]

CCCCNC1CC(C)(C)NC(C)(C)C1
inactive: outcome [1] | outcome [2] | outcome [3] | outcome [4] | Potency [5] | outcome [7] | outcome [15] | Potency [16] | outcome [8] | outcome [9] | outcome [10] | outcome [11] | Potency [17] | outcome [12] | outcome [13] | outcome [14]

Cc1ccc(S(=O)(=O)O)c(C)c1
inactive: outcome [1] | outcome [2] | outcome [3] | outcome [4] | Potency [5] | outcome [7] | outcome [15] | Potency [16] | outcome [8] | outcome [9] | outcome [10] | outcome [11] | Potency [17] | outcome [12] | outcome [13] | outcome [14]

OC[C@H](Cc1cccc(O)c1)[C@H](CO)Cc1cccc(O)c1
inactive: outcome [1] | outcome [2] | outcome [3] | outcome [4] | Potency [19] | Potency [20] | outcome [15] | Potency [16] | outcome [8] | outcome [9] | outcome [10] | outcome [11] | Potency [17] | outcome [12] | outcome [13] | outcome [14]

Oc1cn2c(n1)Nc1ccc(Cl)c(Cl)c1C2
inactive: outcome [1] | outcome [2] | outcome [3] | outcome [4] | Potency [5] | outcome [6] | outcome [15] | Potency [16] | outcome [8] | outcome [9] | outcome [10] | outcome [11] | Potency [17] | activity, negative = cytotoxicity [12] -0.0979% [at 19 µM] | viability change, negative = cytotoxic [13] -0.119% [at 15.8 µM] | activation [14] 0.89% [at 15.8 µM]

O=S(=O)(O)c1cc(O)c2ccc(Nc3ccccc3)cc2c1
inactive: outcome [1] | outcome [3] | outcome [7] | outcome [15] | Potency [16] | outcome [8] | outcome [9] | outcome [10] | outcome [11] | outcome [12] | outcome [18] | outcome [13] | outcome [14]

CC(=O)/C=C/C1C(C)=CCC(C)C1(C)C (centres undefined)
inactive: outcome [1] | outcome [2] | outcome [3] | outcome [4] | Potency [5] | outcome [6] | outcome [7] | outcome [15] | Potency [16] | outcome [8] | outcome [9] | outcome [10] | outcome [11] | outcome [12] | outcome [18] | outcome [13] | outcome [14]
